# Assay results reported in PubChem BioAssay (Tox21).
# Results filed as inconclusive are left out. Entries that show only a call come without a potency. Unmarked numbers belong to inactive results. Active and inactive are the calls of the source. Unless noted, calls come from the whole dose curve; as a rule, active = well fitted curve in the direction sought with a large enough effect in the repeat runs; inconclusive = weak or mixed curves; inactive = no such curve, though single readings can be large; an effect the other way counts as inactive or inconclusive.
# Experiments:
# [1] = target: Aryl hydrocarbon receptor (Homo sapiens) (UniProt P35869); test: qHTS assay to identify small molecule that activate the aryl hydrocarbon receptor (AhR) signaling pathway (AID 743085);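 note: HG2L7.5c1 human HepG2 liver cells with stably integrated DRE-driven firefly reporter; series mostly up to about 70 µM; nearly all actives have a fitted effect of over 15% in size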
# How it was run: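 Luminescence read-out: ONE-Glo reagent, 30 min at room temperature, in HG2L7.5c1 HepG2 reporter cells treated 24 h at 37C. Viability was measured beforehand by CellTiter-Fluor fluorescence after 30 min at 37C.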
# [2] = qHTS assay to identify small molecule that activate the aryl hydrocarbon receptor (AhR) signaling pathway - cell viability counter screen (AID 743086);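 note: HepG2 liver cells carrying the AhR DRE luciferase reporter; series mostly up to about 70 µM; nearly all actives have a fitted effect of over 45% in size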
# How it was run: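 HepG2-AhR-luc (HG2L7.5c1) cells, 4000/well, were preincubated 5 h at 37C, exposed to compound in qHTS format for 24 hr at 37C, then given CellTiter-Fluor for 30 min; viability was read as fluorescence in the reporter wells.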
# [3] = qHTS assay to identify small molecule antagonists of the peroxisome proliferator-activated receptor gamma (PPARg) signaling pathway - cell viability counter screen (AID 743194); note: nearly all actives have a fitted effect of over 55% in size
# How it was run: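 PPARg-UAS-bla HEK293H cells were plated, rested 5 h at 37 C, then treated with compounds plus rosiglitazone (50 nM final) for 17 h at 37 C; viability was then read by CellTiter-Glo luminescence after 30 min at room temperature.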
# [4] = qHTS assay for small molecule agonists of the antioxidant response element (ARE) signaling pathway (AID 743202; active = well fitted activation curve with a large enough effect in the signal ratio in the repeat runs, not every such curve was filed as active; the % refers to the signal ratio)
# How it was run: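 Read-out: LiveBLAzer B/G FRET substrate fluorescence after 2 h at room temperature, following 16 h compound treatment at 37 C of HepG2 cells carrying an ARE-driven beta-lactamase reporter.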
# [5] = qHTS assay for small molecule agonists of the antioxidant response element (ARE) signaling pathway - cell viability counter screen (AID 743203; calls by dose curve; note: nearly all actives have a fitted effect of over 55% in size)
# How it was run: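 HepG2 cells carrying ARE-driven beta-lactamase; 2,000 cells/well; 5 hrs plating; compound pinned from DMSO; 16 hrs 37C/5% CO2; CellTiter-Glo added; 30 min RT; luminescence.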
# [6] = qHTS assay for small molecule activators of the heat shock response signaling pathway - cell viability counter screen (AID 743209); note: nearly all actives have a fitted effect of over 50% in size
# How it was run: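 Luminescence from CellTiter-Glo, added after the beta-lactamase FRET read, gave the viability signal. Cells were HSE-bla HeLa treated with DMSO-dissolved compounds for 5 h at 37 C following overnight plating.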
# [7] = qHTS assay for small molecule activators of the heat shock response signaling pathway (AID 743210; active = well fitted activation curve with a large enough effect in the signal ratio in the repeat runs, with a control signal flat, not every such curve was filed as active; the % refers to the signal ratio; note: series mostly up to about 63 µM)
# How it was run: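 HSE-bla HeLa cells (beta-lactamase reporter under heat shock response elements) were exposed to compounds for 5 h at 37 C, then loaded with LiveBLAzer B/G FRET substrate for 2.5 h at room temperature before fluorescence reading.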
# [8] = qHTS assay to identify small molecule agonists of the peroxisome proliferator-activated receptor delta (PPARd) signaling pathway - cell viability counter screen (AID 743211); note: nearly all actives have a fitted effect of over 55% in size; note: potency is the fitted concentration of half-maximal effect
# How it was run: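 Read-out: CellTiter-Glo luminescence, 30 min RT, measured in the same wells as the beta-lactamase reporter. Cells: GeneBLAzer PPAR delta UAS-bla HEK293H, 3000 cells/well, compound exposure 17 h at 37C.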
# [9] = target: Peroxisome proliferator-activated receptor delta (Homo sapiens) (UniProt Q03181); test: qHTS assay to identify small molecule agonists of the peroxisome proliferator-activated receptor delta (PPARd) signaling pathway (AID 743212; calls by dose curve)
# How it was run: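 GeneBLAzer PPARd UAS-bla HEK293H cells (beta-lactamase reporter under UAS control), plated and rested 5 h at 37 C, then exposed to compounds in DMSO at 37 C; LiveBLAzer B/G FRET substrate added, 2 h room temperature, fluorescence read.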
# [10] = qHTS assay to identify small molecule antagonists of the peroxisome proliferator-activated receptor delta (PPARd) signaling pathway - cell viability counter screen (AID 743213); note: nearly all actives have a fitted effect of over 50% in size; note: potency is the fitted concentration of half-maximal effect
# How it was run: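 Cytotoxicity counter screen: CellTiter-Glo luminescence read 30 min after addition, in the same wells as the reporter assay. There, PPARd UAS-bla HEK293H cells (3000/well) were treated 17 h at 37 C with compound and 300 nM L165041.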
# [11] = target: Peroxisome proliferator-activated receptor delta (Homo sapiens) (UniProt Q03181); test: qHTS assay to identify small molecule antagonists of the peroxisome proliferator-activated receptor delta (PPARd) signaling pathway (AID 743215; active = well fitted inhibition curve with a large enough effect in the signal ratio in the repeat runs, not every such curve was filed as active; the % refers to the signal ratio;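 note: cells stimulated with agonist L165041 at 300 nM final during compound exposure; series mostly up to about 62 µM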)
# How it was run: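 Read-out is beta-lactamase FRET fluorescence, measured 2 h after substrate addition at room temperature. Beforehand, UAS-bla HEK293H cells carrying the PPARd reporter were exposed to compounds with L165041 at 300 nM final for 17 h at 37 C.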
# [12] = target: Bile acid receptor (Homo sapiens) (UniProt Q96RI1); test: qHTS assay to identify small molecule antagonists of the farnesoid-X-receptor (FXR) signaling pathway (AID 743217; active = well fitted inhibition curve with a large enough effect in the signal ratio in the repeat runs, not every such curve was filed as active; the % refers to the signal ratio)
# How it was run: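 HEK 293T FXR-UAS-bla, 5000 cells/well; compound + CDCA 50 uM final; 16 h, 37 °C; B/G FRET substrate 2 h RT; fluorescence.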
# [13] = qHTS assay to identify small molecule agonists of the farnesoid-X-receptor (FXR) signaling pathway - cell viability counter screen (AID 743218); note: nearly all actives have a fitted effect of over 45% in size
# How it was run: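 HEK 293T FXR-bla cells; 5 h pre-incubation, 16 h compound exposure at 37 C; LiveBLAzer substrate 2 h RT, then CellTiter-Glo 30 min RT, luminescence.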
# [14] = target: Bile acid receptor (Homo sapiens) (UniProt Q96RI1); test: qHTS assay to identify small molecule agonists of the farnesoid-X-receptor (FXR) signaling pathway (AID 743220; active = well fitted activation curve with a large enough effect in the signal ratio in the repeat runs, not every such curve was filed as active; the % refers to the signal ratio)
# How it was run: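 Beta-lactamase reporter under UAS control in GeneBLAzer FXR HEK 293T cells (5000/well) measured with LiveBLAzer FRET substrate after 2 h at room temperature. Compound exposure lasted 16 h at 37C.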
# [15] = qHTS assay to identify small molecule antagonists of the farnesoid-X-receptor (FXR) signaling pathway - cell viability counter screen (AID 743221; active = well fitted cell-killing curve with a large enough effect in the repeat runs, not every such curve was filed as active; note: nearly all actives have a fitted effect of over 50% in size)
# How it was run: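 HEK 293T FXR-bla cells, 5 h pre-incubation; compound + CDCA 50 uM final, 16 h, 37 C; beta-lactamase FRET read first, then CellTiter-Glo luminescence, 30 min RT.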
# [16] = target: Vitamin D3 receptor (Homo sapiens) (UniProt P11473); test: qHTS assay to identify small molecule agonists of the vitamin D receptor (VDR) signaling pathway (AID 743222; calls by dose curve)
# How it was run: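 VDR-bla cells, 2,000/well; 4 h preincubation 37C; cpd (DMSO) 16 h; LiveBLAzer B/G substrate 2 h RT; fluorescence intensity read.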
# [17] = target: Vitamin D3 receptor (Homo sapiens) (UniProt P11473); test: qHTS assay to identify small molecule antagonists of the vitamin D receptor (VDR) signaling pathway (AID 743223; active = well fitted inhibition curve with a large enough effect in the signal ratio in the repeat runs, not every such curve was filed as active; the % refers to the signal ratio)
# How it was run: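 Beta-lactamase reporter read-out: FRET substrate fluorescence after 2 h at room temperature, following 16 h exposure of VDR-bla cells to test compound plus 3 nM (final) 1alpha,25-dihydroxyvitamin D3 agonist at 37C.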
# [18] = qHTS assay to identify small molecule agonists of the vitamin D receptor (VDR) signaling pathway - cell viability counter screen (AID 743224); note: series mostly up to about 63 µM; nearly all actives have a fitted effect of over 50% in size
# How it was run: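 Luminescence from CellTiter-Glo, read after 30 min at room temperature, reports viability of VDR-bla cells treated with compounds for 16 h at 37C in the wells used for the beta-lactamase FRET read.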
# [19] = target: Peroxisome proliferator-activated receptor gamma (Homo sapiens) (UniProt P37231); test: qHTS assay to identify small molecule agonists of the peroxisome proliferator-activated receptor gamma (PPARg) signaling pathway (AID 743094; active = well fitted activation curve with a large enough effect in the signal ratio in the repeat runs, not every such curve was filed as active; the % refers to the signal ratio)
# How it was run: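 Beta-lactamase FRET fluorescence was the read-out after a 1 h room-temperature substrate step, following 17 h compound treatment at 37C of HEK293H cells expressing a UAS-driven bla reporter responsive to PPARg.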
# [20] = target: Peroxisome proliferator-activated receptor gamma (Homo sapiens) (UniProt P37231); test: qHTS assay to identify small molecule antagonists of the peroxisome proliferator-activated receptor gamma (PPARg) signaling pathway (AID 743191; calls by dose curve; note: series mostly up to about 63 µM; nearly all actives have a fitted effect of over 30% in size)
# How it was run: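 GeneBLAzer PPARg UAS-bla HEK293H cells carrying a UAS-driven beta-lactamase reporter were plated at 3000 cells/well, preincubated 5 h at 37C, then given compound for 17 h at 37C; LiveBLAzer B/G FRET substrate was read after 1 h at room temperature.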
# Aryl hydrocarbon receptor (Homo sapiens), sequence (P35869 whole entry, looked up): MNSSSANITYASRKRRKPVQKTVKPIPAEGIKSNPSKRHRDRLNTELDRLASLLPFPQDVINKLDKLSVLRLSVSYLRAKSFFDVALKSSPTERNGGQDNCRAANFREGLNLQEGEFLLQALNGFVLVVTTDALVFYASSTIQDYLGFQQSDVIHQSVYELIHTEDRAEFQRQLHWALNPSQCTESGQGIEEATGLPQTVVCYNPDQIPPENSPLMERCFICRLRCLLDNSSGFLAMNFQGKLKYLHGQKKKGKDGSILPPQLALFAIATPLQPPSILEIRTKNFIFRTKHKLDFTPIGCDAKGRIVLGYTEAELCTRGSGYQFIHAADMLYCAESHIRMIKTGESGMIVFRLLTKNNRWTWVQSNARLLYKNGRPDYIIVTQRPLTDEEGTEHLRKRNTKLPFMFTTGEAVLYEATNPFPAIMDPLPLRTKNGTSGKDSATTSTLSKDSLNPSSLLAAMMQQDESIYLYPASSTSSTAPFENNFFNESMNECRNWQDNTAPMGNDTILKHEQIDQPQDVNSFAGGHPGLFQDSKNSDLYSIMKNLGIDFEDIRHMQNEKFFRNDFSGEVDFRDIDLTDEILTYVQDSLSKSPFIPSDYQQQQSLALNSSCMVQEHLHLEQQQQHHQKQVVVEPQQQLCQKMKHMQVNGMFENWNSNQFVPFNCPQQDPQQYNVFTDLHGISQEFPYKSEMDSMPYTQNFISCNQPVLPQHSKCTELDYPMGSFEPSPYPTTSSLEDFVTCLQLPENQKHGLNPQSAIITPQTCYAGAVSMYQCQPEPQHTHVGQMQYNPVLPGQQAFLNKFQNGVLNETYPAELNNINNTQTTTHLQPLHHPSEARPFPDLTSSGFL
# Peroxisome proliferator-activated receptor delta (Homo sapiens), sequence (Q03181 whole entry, looked up): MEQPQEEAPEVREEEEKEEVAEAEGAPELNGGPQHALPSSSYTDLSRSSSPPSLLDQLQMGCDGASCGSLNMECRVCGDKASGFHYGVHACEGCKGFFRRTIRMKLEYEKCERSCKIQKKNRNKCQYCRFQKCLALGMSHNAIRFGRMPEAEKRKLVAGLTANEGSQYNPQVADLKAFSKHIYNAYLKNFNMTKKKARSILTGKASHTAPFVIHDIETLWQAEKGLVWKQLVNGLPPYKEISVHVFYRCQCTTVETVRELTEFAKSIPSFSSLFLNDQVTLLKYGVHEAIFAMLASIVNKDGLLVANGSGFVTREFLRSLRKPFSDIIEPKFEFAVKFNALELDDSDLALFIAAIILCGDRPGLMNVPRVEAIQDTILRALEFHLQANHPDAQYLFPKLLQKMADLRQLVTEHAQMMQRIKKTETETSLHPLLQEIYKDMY
# Bile acid receptor (Homo sapiens), sequence (Q96RI1 whole entry, looked up): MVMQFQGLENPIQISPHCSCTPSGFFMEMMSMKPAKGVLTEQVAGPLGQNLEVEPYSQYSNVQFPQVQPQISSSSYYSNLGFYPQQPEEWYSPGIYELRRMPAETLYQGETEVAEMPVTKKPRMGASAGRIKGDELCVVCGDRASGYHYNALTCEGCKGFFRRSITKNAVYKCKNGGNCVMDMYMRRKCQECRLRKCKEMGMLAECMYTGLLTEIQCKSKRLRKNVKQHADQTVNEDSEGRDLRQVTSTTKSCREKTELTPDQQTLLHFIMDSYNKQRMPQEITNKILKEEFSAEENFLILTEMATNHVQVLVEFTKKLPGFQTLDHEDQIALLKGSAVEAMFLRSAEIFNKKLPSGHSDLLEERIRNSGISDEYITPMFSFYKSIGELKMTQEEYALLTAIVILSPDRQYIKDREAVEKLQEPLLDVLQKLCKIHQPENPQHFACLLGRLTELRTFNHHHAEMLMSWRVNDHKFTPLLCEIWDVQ
# Vitamin D3 receptor (Homo sapiens), sequence (P11473 whole entry, looked up): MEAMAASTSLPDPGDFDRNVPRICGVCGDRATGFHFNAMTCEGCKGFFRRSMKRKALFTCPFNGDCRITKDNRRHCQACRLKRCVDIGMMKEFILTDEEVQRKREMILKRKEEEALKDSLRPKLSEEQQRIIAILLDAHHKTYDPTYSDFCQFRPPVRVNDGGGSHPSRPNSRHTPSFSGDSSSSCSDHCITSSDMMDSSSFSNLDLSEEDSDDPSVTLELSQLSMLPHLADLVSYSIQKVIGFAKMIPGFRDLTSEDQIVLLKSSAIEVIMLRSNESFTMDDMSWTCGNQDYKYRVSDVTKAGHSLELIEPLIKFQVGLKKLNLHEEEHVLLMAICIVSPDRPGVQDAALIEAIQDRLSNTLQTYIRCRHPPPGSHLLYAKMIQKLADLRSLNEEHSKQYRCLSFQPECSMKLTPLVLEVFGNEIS
# Peroxisome proliferator-activated receptor gamma (Homo sapiens), sequence (P37231 whole entry, looked up): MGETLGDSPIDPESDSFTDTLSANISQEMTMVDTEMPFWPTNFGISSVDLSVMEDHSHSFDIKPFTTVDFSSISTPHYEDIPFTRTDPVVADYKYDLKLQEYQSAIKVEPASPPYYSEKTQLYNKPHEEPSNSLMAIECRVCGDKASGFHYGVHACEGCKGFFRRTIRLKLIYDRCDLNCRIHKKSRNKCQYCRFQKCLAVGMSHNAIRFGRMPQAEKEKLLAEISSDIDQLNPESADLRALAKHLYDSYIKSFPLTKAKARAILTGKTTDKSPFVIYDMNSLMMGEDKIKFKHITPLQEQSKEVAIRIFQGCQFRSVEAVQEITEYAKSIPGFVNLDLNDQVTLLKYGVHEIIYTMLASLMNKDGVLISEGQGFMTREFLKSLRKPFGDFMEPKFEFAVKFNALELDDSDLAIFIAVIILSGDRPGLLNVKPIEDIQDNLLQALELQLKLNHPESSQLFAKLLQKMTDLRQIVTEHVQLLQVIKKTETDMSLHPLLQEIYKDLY
Compound,Potency [1],Potency [2],Potency [3],Potency [4],outcome [5],outcome [6],outcome [7],Potency [8],outcome [9],Potency [10],outcome [11],outcome [12],outcome [13],outcome [14],Potency [15],outcome [16],outcome [17],outcome [18],outcome [19],outcome [20]
COc1cccc(OC)c1,inactive,inactive,inactive,inactive,inactive,inactive,inactive,inactive,inactive,inactive,inactive,inactive,inactive,inactive,inactive,inactive,inactive,inactive,,
CCN1CCN(c2cc3c(cc2F)c(=O)c(C(=O)O)cn3C2CC2)CC1,inactive,inactive,inactive,,inactive,inactive,inactive,,inactive,inactive,,,inactive,,,inactive,inactive,inactive,,
O=C1C(CCS(=O)c2ccccc2)C(=O)N(c2ccccc2)N1c1ccccc1 (configuration not stated),inactive,inactive,inactive,,inactive,inactive,inactive,,inactive,inactive,inactive,,inactive,,inactive,,,,,
CCc1cc(S(=O)(=O)O)c2cc(C(C)C)cccc1-2,inactive,inactive,inactive,,inactive,inactive,inactive,inactive,inactive,inactive,inactive,,inactive,,inactive,,inactive,,,
CC(C)=CCC/C(C)=C/C(=O)O,inactive,inactive,inactive,inactive,inactive,inactive,inactive,,,inactive,,,inactive,,inactive,,,inactive,,
O=C(O)/C=C/c1ccc(Cn2ccnc2)cc1,inactive,inactive,inactive,,inactive,,inactive,inactive,inactive,,inactive,inactive,inactive,inactive,,inactive,inactive,inactive,,
O=C(O)c1ccccc1-c1ccc(C(F)(F)F)cc1,inactive,inactive,inactive,inactive,inactive,inactive,inactive,,inactive,inactive,,inactive,inactive,inactive,inactive,inactive,,,,
OC/C=C/c1ccccc1,inactive,inactive,inactive,inactive,inactive,inactive,inactive,inactive,inactive,inactive,,,inactive,,,inactive,inactive,inactive,,
O=C(O)CCNC(=O)c1ccc(N=Nc2ccc(O)c(C(=O)O)c2)cc1,inactive,,inactive,inactive,inactive,inactive,,inactive,inactive,inactive,inactive,inactive,inactive,inactive,inactive,,,inactive,inactive,inactive
CCCCCCCCCCC1CO1 (configuration not stated),inactive,inactive,inactive,,inactive,inactive,inactive,inactive,inactive,inactive,inactive,,inactive,,,,inactive,inactive,,
O=C(O)Cc1cc(I)c(Oc2cc(I)c(O)c(I)c2)c(I)c1,inactive,inactive,,,,inactive,,inactive,,inactive,,,,,,,,inactive,,
CCCCCN(CCCCC)C(=O)C(CCC(=O)O)NC(=O)c1ccc(Cl)c(Cl)c1 (configuration not stated),inactive,inactive,inactive,,inactive,inactive,,,,inactive,inactive,,inactive,,inactive,,,inactive,,
NS(=O)(=O)c1cc2c(cc1C(F)(F)F)NC(Cc1ccccc1)NS2(=O)=O (configuration not stated),inactive,inactive,inactive,inactive,inactive,inactive,inactive,inactive,inactive,inactive,,,,,inactive,inactive,inactive,inactive,,
CC12CCC(CC1=O)C2(C)C (configuration not stated),inactive,inactive,,,inactive,inactive,inactive,inactive,inactive,inactive,inactive,,,,inactive,inactive,inactive,inactive,,
Fc1ccccc1-c1ccccc1,inactive,inactive,inactive,,inactive,,inactive,,inactive,inactive,,,inactive,,inactive,inactive,inactive,,,
C1=C\CC/C=C\CC/C=C\CC/1,inactive,inactive,inactive,,inactive,inactive,inactive,inactive,inactive,inactive,inactive,inactive,inactive,inactive,inactive,inactive,,inactive,,
COc1cccc(Br)c1,inactive,,inactive,inactive,inactive,inactive,inactive,inactive,inactive,inactive,inactive,,inactive,,inactive,inactive,,inactive,inactive,
CN(C)C(=O)C(CCN1CCC(O)(c2ccc(Cl)cc2)CC1)(c1ccccc1)c1ccccc1,inactive,,,,,inactive,inactive,23.7 µM (active),,11.9 µM (active),,,,inactive,,,inactive,,,
C=C(C)C1CC=C(C)C(O)C1 (configuration not stated),inactive,inactive,inactive,inactive,inactive,,inactive,inactive,inactive,inactive,,,inactive,,inactive,,,inactive,,
Cc1ccc(Nc2ccc(O)c3c2C(=O)c2ccccc2C3=O)cc1,,inactive,inactive,,inactive,inactive,inactive,inactive,inactive,inactive,,inactive,inactive,inactive,inactive,inactive,inactive,inactive,inactive,inactive
Nc1ccc2cc(S(=O)(=O)O)ccc2c1,inactive,,inactive,,inactive,inactive,inactive,,inactive,inactive,inactive,inactive,inactive,inactive,inactive,inactive,inactive,inactive,,
